# Shown are actives, neighbours in structure and some others; about 4.5% of the full set was active somewhere.
# aSyn 5UTR inh: MLPCN primary screen, SNCA 5' untranslated region | alpha-synuclein 5'UTR reporter, inhibitor activity | inhibition, % (tested at 7.5 µM) | actives 0.82% (n = 300,000) | AID 1813, 2009; in the data active = inhibition above about 60%;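 note: H4 neuroglioblastoma cells stably carrying SNCA 5'UTR luciferase fusion; 0% = DMSO wells and 100% = positive control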
# 697 NFkB inh: inhibitors of PMA/ionomycin-induced NF-kB reporter, 697 cells, primary screen, B-cell NF-kB inhibitor project, cell-based, luminescence, uHTS | 697 B-cell NF-kB luciferase reporter, 16 h | actives 0.33% (n = 330,000) | AID 435022, 2010 | inhibition, % at 4 µM; in the data active = inhibition above about 35%
# Mdm2 MdmX PPI: inhibitors of human Mdm2-MdmX association, primary screen, cell-based, luminescence, split luciferase, SaOS-2, uHTS. SaOS-2 split-luciferase Mdm2/MdmX complementation. Protein Mdm4 (Homo sapiens) + E3 ubiquitin-protein ligase Mdm2 (Homo sapiens), …. actives 3% (n = 330,000). inhibition, % at 8 µM;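 active = inhibition of at least 50% at 8 µM in the primary screen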
# Target sequence (O15151 whole entry, looked up): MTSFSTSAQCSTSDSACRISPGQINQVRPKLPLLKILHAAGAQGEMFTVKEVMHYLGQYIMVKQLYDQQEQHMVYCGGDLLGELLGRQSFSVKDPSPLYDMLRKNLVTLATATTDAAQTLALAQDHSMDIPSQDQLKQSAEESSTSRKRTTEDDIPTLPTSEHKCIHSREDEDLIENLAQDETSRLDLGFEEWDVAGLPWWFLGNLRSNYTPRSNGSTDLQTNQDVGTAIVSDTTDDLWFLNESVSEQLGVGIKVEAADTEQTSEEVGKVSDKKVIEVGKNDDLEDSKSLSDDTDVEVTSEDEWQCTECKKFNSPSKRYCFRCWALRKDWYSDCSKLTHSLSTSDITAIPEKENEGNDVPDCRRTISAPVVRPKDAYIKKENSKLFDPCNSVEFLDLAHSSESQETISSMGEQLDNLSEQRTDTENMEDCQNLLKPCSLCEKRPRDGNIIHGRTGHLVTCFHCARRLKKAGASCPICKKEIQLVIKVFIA
# Target sequence (Q00987 whole entry, looked up): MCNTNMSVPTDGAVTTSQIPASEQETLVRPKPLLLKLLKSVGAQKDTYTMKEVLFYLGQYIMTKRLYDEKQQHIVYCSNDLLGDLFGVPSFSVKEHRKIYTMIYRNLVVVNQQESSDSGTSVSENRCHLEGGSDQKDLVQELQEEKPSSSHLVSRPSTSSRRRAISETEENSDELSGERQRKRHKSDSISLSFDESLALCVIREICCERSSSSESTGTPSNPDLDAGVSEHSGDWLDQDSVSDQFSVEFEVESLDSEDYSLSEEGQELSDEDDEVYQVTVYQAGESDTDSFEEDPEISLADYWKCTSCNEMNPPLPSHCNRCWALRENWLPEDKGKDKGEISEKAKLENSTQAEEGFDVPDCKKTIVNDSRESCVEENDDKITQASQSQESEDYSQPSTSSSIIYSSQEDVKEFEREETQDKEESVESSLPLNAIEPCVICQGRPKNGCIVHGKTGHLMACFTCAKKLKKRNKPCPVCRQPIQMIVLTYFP
# Gli-Sufu antag: Gli-Sufu pathway antagonists, primary screen, luciferase luminescence, Sufu-KO-LIGHT cells, uHTS. actives 0.74% (n = 340,000). Sufu-KO-LIGHT fibroblasts, Gli luciferase reporter luminescence. inhibition, % at 5 µM;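 active = inhibition above about 55%, limit read from the data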;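 note: 0% = DMSO-treated cells and 100% = wells with medium but no cells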
# Jurkat NFkB inh: inhibitors of induced NF-kB luciferase reporter, primary screen, TCR NF-kB activation inhibitor project, cell-based, luminescence, uHTS; Jurkat, PMA/ionomycin-induced NF-kB luciferase reporter; inhibition, % at 4 µM; actives 0.53% (n = 330,000); in the data active = inhibition above about 50%
# CSC inhib: cancer stem cell viability inhibitors, primary screen, luminescence | actives 1.1% (n = 300,000) | AID 2717, 2010 | inhibition, % at 7.5 µM | cancer stem cell-like cells viability; in the data active = inhibition above about 75%; tested in HMLE shEcad cells
# Mdm2-MdmX conf: Mdm2-MdmX complex disruptors, retested hits, confirmation, luminescence, single concentration | shares compounds with Mdm2 MdmX PPI | Mdm2-MdmX binding, luminescent assay | inhibition, % at 8 µM | actives 55% (n = 10,000); in the data active = inhibition above about 40%
# FLuc counter: full-length luciferase signal inhibition, confirmation, counter-screen for Mdm2/MdmX interaction inhibitor project, cell-based, single concentration, SaOS-2 | AID 504607, 2011 | shares compounds with Mdm2 MdmX PPI | actives 77% (n = 6,200) | inhibition, % at 8 µM | SaOS-2 full-length luciferase counterscreen, luminescence;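 active = mean inhibition at 8 µM reaching about 37%, which flags the compound as non-specific, limit read from the data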;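 note: p53-null SaOS-2 cells with luciferase driven by a doxycycline-inducible promoter; compound on cells about two nights before reading with doxycycline added after day one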
# Starred values were filed as active, the others as inactive; · = not tested or not shown.
SMILES,aSyn 5UTR inh,697 NFkB inh,Mdm2 MdmX PPI,Gli-Sufu antag,Jurkat NFkB inh,CSC inhib,Mdm2-MdmX conf,FLuc counter
C#CCOC(=O)C[N+](C)(C)CC#Cc1ccccc1,18,-12,2,5,-10,-2,·,·
CN(CCO)c1cc(Sc2nc3ccccc3s2)c2nonc2c1[N+](=O)[O-],-21,-16,97*,9,2,103*,97*,2
COc1cc(OC)cc(C(=O)OCC(=O)NCCCc2ccccc2)c1,-5,11,2,4,-15,-4,·,·
O=C(c1ccc(N2C(=O)c3ccccc3C2=O)cc1)N1CCCCC1,-11,-2,16,8,-4,13,·,·
COc1ccc(CCC(C)NCCc2ccc(Cl)cc2Cl)cc1 (stereo not drawn),-12,-8,-24,15,5,-7,·,·
COc1ccc(/C=N/Nc2cc(C)nc3ccccc23)cc1,-85,-38,98*,55*,-55,32,57*,46*
Cc1ccc([N+](=O)[O-])cc1NC(=S)NC(=O)C(C)(C)C,31,-18,18,3,4,0,·,·
Cc1cc(C)n(-c2ccc(C(=O)OCC(=O)Nc3ccccc3F)cc2)n1,·,2,-28,9,1,-6,·,·
CN(C)/N=C/C=C1\CCC/C(=C\c2ccc(F)c(F)c2)C1=O,-422,-30,77*,6,-5,85*,28,44*
CCOC(=O)c1c(C)[nH]c(C(=O)OCC(=O)Nc2sccc2C(N)=O)c1C,-119,-46,56*,51,13,43,59*,66*
Nc1nnc(-c2cn(-c3ccccc3)nc2-c2ccc(Cl)cc2)o1,2,0,58*,-2,12,11,25,·
Cc1nn(-c2ccc(F)cc2)c(Cl)c1/C=C1\C(=O)Nc2ccccc21,-36,-113,59*,5,37,79*,62*,68*
C=CCN(c1ccccc1)S(=O)(=O)c1cccc(C(=O)NC2CCN(Cc3ccccc3)CC2)c1,-8,-50,60*,41,48,3,39,·
COc1ccc(OC)c(CN2CCC(Cc3ccccc3)CC2)c1,-11,12,21,25,19,48,·,·
Cc1ccc(C#CC[N+]2(C)CCCCC2)cc1,-1,-3,14,16,2,-6,·,·
O=[N+]([O-])CC(c1ccc(F)cc1)c1c[nH]c2ccccc12 (stereo not drawn),1,-31,63*,0,34,58,66*,42*
Oc1ccc(Br)cc1CNc1cccc2cccnc12,12,-10,60*,-26,28,52,64*,26
O=C(Cn1ncc(Cl)c(Cl)c1=O)N1CCOCC1,-62,-12,25,3,10,71,·,·
C[C@@H]1CN([C@H](C)CO)C(=O)c2cccc(NC(=O)Nc3ccc(C(F)(F)F)cc3)c2O[C@H]1CN(C)S(=O)(=O)c1cccs1,·,-5,57*,17,-2,·,41*,73*

# Assay outcomes as filed in PubChem.
